PubChem BioAssay (NCATS)
Several values for one entry are separate records, joined by “and”; a condition that tells them apart may be missing. Identical values can stand only once. Inconclusive results are not listed. Activity calls are given as the source filed them. Unless noted, the call rests on the fitted dose curve; in most records, active means well fitted curve in the direction sought with a large enough effect; inconclusive means small, poorly fitted or top-dose-only effect, or another doubt; inactive means no such curve, though single readings can be large; an effect the other way counts as inactive or inconclusive.

Legend:
[1] = target: alpha-glucosidase (Oryza sativa, rice) (UniProt Q653V4); experiment: Counterscreen for Glucocerebrosidase Inhibitors: qHTS Assay for Rice alpha-Glucosidase at pH 5.0 (AID 997);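 further: 0% = full activity with enzyme and -100% = basal without enzyme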
Outline: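 Endpoint fluorogenic assay at pH 5.0: compounds (0.7 nM to 77 uM) titrated against 4 nM rice enzyme and 400 uM 4-MU-alpha-glucoside for 20 min at room temperature; NaOH/glycine stop, read ex 365/em 440 nm, Hill-fitted AC50.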

[2] = Validation of Assay for Modulators of Lamin A Splicing (AID 1459; active means well fitted curve in the direction sought with a large enough effect in the signal ratio; the % refers to the signal ratio;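 further: cells exposed to compound for two days before reading; 0% is about no effect; ratio rise marks activators and ratio drop marks inhibitors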)
Outline: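 Splicing correction read as GFP (500-530 nm) over DsRed2 (575-640 nm) object intensity after 48 h compound exposure of reporter HeLa S3 clones (600 cells/well, 2% FBS medium); ancitabine and cycloheximide titrations, 0.5% DMSO as vehicle.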

[3] = qHTS Assay for Lipid Storage Modulators (AID 1519; calls by dose curve; on activity change, negative = inhibition: on the % scale 0 is the no-effect control and ±100 the full control effect); details: Drosophila S3 cells, BODIPY lipid droplet/cell ratio, laser cytometry, cells loaded with oleic acid; for activity change, negative = inhibition: at 57.5 µM (top of the series)
Outline: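 Cells seeded at 5,000 per well were treated with compounds over a concentration series and loaded with oleic acid (400 uM, as added). Lipid droplet fluorescence (488 nm excitation, 500-530 nm channel) was read by laser-scanning cytometry and normalized to 20 uM Triacsin C.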

[4] = target: DNA repair nuclease/redox regulator APEX1 (Homo sapiens) (UniProt P27695); experiment: qHTS Validation Assay for Inhibitors of the Human Apurinic/apyrimidinic Endonuclease 1 (APE1) (AID 1705; further: potency means the concentration at half of the fitted maximal effect;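 on activity change, negative = inhibition: TAMRA fluorescence gain over two minutes as APE1 cuts a quenched THF abasic duplex; on the % scale 0 is the no-effect control and ±100 the full control effect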)
Chain of DNA repair nuclease/redox regulator APEX1 (Homo sapiens) (P27695 whole entry, looked up): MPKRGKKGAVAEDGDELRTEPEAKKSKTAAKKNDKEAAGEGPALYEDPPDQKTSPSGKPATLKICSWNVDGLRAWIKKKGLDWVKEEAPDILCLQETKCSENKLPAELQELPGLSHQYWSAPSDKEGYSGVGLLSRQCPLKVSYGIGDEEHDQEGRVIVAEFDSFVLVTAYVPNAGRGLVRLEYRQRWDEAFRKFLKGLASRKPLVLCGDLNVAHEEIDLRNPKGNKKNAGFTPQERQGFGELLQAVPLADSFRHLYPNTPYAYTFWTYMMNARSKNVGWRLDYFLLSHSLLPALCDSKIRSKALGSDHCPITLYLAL
Outline: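 Activity read as rising fluorescence (598 nm emission, 525 nm excitation) from incision of a TAMRA/BHQ-2 duplex carrying a THF abasic site (50 nM). Compound and enzyme sat 15 min at RT before substrate start; signal change between first and third 60-s reads.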

[5] = Counterscreen for APE1 Inhibitors: Fluorescent Dye Displacement Validation Assay (AID 1707);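 further: plate controls were ThO with dsDNA and no compound for no effect and ThO without dsDNA for full effect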
Outline: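 Signal: ThO fluorescence (ex 480 nm/em 540 nm) on binding 50 nM dsDNA; displacement by test compound reduces it. Conditions: 250 nM dye, 50 mM Tris-HCl pH7.5, 2 mM MgCl2, 50mM NaCl, 0.01% Tween-20.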

[6] = target: Endonuclease 4 (Escherichia coli (strain K12)) (UniProt P0A6C1); experiment: Counterscreen for APE1 Inhibitors: qHTS Validation Assay for Inhibitors of Endonuclease IV (AID 1708); further: on the % scale 0 is the no-effect control and ±100 the full control effect
Outline: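 Read-out: fluorescence rise (ex 525/em 598 nm) from incision of a TAMRA/BHQ-2 double-stranded THF abasic-site substrate (50 nM), measured kinetically; third-minus-first read difference gave reaction progress. Enzyme 2 nM.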

[7] = qHTS for differential inhibitors of proliferation of Plasmodium falciparum line 7G8 (AID 1815);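 further: parasite growth measured after three days of incubation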; further: potency means the concentration at half of the fitted maximal effect;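 on activity change, negative = inhibition: plate controls were vehicle wells for no effect and reference inhibitor wells for full effect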
[8] = qHTS for differential inhibitors of proliferation of Plasmodium falciparum line GB4 (AID 1816); details: Potency: Plasmodium falciparum GB4 proliferation inhibition;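 further: parasite growth measured after 72 h incubation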; further: potency means the concentration at half of the fitted maximal effect;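 on activity change, negative = inhibition: 0% = vehicle DMSO and -100% = reference inhibitor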
[9] = qHTS for differential inhibitors of proliferation of Plasmodium falciparum line 3D7 (AID 1876); further: potency means the concentration at half of the fitted maximal effect
[10] = qHTS for differential inhibitors of proliferation of Plasmodium falciparum line D10 (AID 1877);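 further: parasites grown with compound for 72 h before DNA staining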; further: potency means the concentration at half of the fitted maximal effect;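 on activity change, negative = inhibition: plate controls were vehicle wells for no effect and reference inhibitor wells for full effect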
[11] = qHTS for differential inhibitors of proliferation of Plasmodium falciparum line Dd2 (AID 1882); details: Potency: Plasmodium falciparum Dd2 proliferation inhibition;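 further: compound exposure of 72 h on infected erythrocytes; plate controls were DMSO vehicle for no effect and 0.29 µM artemisinin for full effect; nearly all actives have a fitted effect of over 65% in size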
Outline: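 RBC culture, 0.3% parasitemia / 2.5% Hct final; cpd added by pin tool in DMSO; 72 h, 37 C, 5% CO2; lysis buffer + SYBR Green I, o/n RT dark; FI 485/535; norm. to artemisinin 0.29 uM and DMSO.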

[12] = qHTS for differential inhibitors of proliferation of Plasmodium falciparum line W2 (AID 1883); details: Potency: Plasmodium falciparum W2 proliferation inhibition;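 further: parasites grown with compound for 72 h before lysis and staining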; further: potency means the concentration at half of the fitted maximal effect;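 on activity change, negative = inhibition: 0% = vehicle wells and -100% = control inhibitor wells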
[13] = target: Alpha-galactosidase A (Homo sapiens) (UniProt P06280); experiment: Counterscreen for Glucocerebrosidase Inhibitors: qHTS Assay for Human alpha-Galactosidase at pH 4.5 (AID 992); further: 0% is about no effect
Chain of Alpha-galactosidase A (Homo sapiens) (P06280 whole entry, looked up): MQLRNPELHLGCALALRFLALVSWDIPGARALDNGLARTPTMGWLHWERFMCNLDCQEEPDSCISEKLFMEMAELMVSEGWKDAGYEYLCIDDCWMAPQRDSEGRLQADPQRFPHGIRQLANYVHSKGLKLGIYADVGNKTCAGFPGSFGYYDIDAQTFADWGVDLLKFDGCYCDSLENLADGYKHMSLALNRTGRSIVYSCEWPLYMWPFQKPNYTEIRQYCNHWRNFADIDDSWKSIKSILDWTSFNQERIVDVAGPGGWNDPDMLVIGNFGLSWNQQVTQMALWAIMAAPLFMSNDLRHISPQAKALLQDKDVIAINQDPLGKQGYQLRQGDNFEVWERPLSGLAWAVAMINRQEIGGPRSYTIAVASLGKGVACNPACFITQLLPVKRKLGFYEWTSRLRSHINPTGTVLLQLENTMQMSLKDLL
Outline: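 Citrate buffer pH 4.5, Tween-20 0.005%. Enzyme 2 nM, substrate 80 uM, 20 min RT. Stop pH 10. Fluorescence Ex 365/Em 440. AC50 by Hill fit.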

[14] = Cell Viability - LYMP2-018 (AID 985);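 further: plate controls were DMSO only for no effect and tetraoctylammonium bromide at 92 µM for full effect; nearly all actives have a fitted effect of over 50% in size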
Outline: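 2500 cells/well; 5 hr 37 C; cmpd 24 hr 37 C, complete medium; CellTiter-Glo 30 min RT; luminescence. Tetraoctylammonium bromide positive control. AC50 via Hill fit.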

[15] = Cell Viability - LYMP2-020 (AID 986);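 further: plate controls were DMSO only for no effect and tetraoctylammonium bromide at 92 µM for full effect; nearly all actives have a fitted effect of over 55% in size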
Outline: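 qHTS, 2500 cells/well; 5 hr then 24 hr compound exposure, 37 C; CellTiter-Glo luminescence after 30 min RT; ATP decrease taken as cytotoxicity; AC50 via Hill equation; tetraoctylammonium bromide positive control.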

[16] = Cell Viability - LYMP2-022 (AID 987);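 further: 0% = DMSO alone and full effect = tetraoctylammonium bromide at 92 µM; nearly all actives have a fitted effect of over 55% in size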
Outline: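 Luminescent ATP read-out (CellTiter-Glo, 30 min, RT) after 24 hr, 37 C compound exposure of 2500 human lymphoblastoid cells/well in complete medium. Cytotoxicity taken as concentration-dependent ATP loss; AC50 from standard Hill equation.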

[17] = Cell Viability - LYMP2-024 (AID 988);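 further: plate controls were DMSO only for no effect and 92 µM tetraoctylammonium bromide for full effect; nearly all actives have a fitted effect of over 60% in size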
Outline: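 ATP-based luminescence (CellTiter-Glo, 30 min RT) after 24 h compound exposure at 37 C of 2500 lymphoblastoid cells/well; decrease in ATP taken as cytotoxicity. qHTS concentration-response fitted to standard Hill equation for AC50.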

[18] = Cell Viability - LYMP2-026 (AID 989); further: on the % scale 0 is the no-effect control and ±100 the full control effect; nearly all actives have a fitted effect of over 50% in size
Outline: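 qHTS cytotoxicity: 2500 cells/well, 5 hr 37 C, compound 24 hr 37 C, CellTiter-Glo 30 min RT, luminescence. Tetraoctylammonium bromide positive control. AC50 via standard Hill fit.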

[19] = Cell Viability - LYMP1-002 - Assay at 24 hr (AID 993); further: on the % scale 0 is the no-effect control and ±100 the full control effect
Outline: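 CellTiter-Glo luminescence (intracellular ATP) after 24 h compound exposure, 37 C, in LYMP1-002 human lymphoblastoid cells; decreased ATP taken as cytotoxicity. AC50 from standard Hill fit of concentration-response curves.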

[20] = Cell Viability - LYMP1-002 - Assay at 40 hr (AID 994);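 further: 0% = DMSO only and full inhibition = 92 µM tetraoctylammonium bromide; nearly all actives have a fitted effect of over 60% in size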
Outline: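 qHTS cytotoxicity; 2500 cells/well, 5 hr 37 C settle, compound 40 hr 37 C. CellTiter-Glo, 30 min RT, luminescence (ATP). Concentration-response, Hill fit → AC50. Pos. ctrl tetraoctylammonium bromide.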

[21] = measured here: cell count channel max response
[22] = measured here: lipid channel max response

O=C(O)c1cc(=O)c2c(Cl)cc(Cl)cc2[nH]1
inactive: outcome [1] | outcome [2] | activity change, negative = inhibition [3] 4.31% and -0.435% | Potency [4] | Potency [5] | Potency [6] | Potency [7] | Potency [8] | Potency [9] | Potency [10] | Potency [11] | Potency [12]
15.8% and 12.6%: max response [3, 21]
22.3% and 11.7%: max response [3, 22]

O=c1[nH]c2cc([N+](=O)[O-])c([N+](=O)[O-])cc2[nH]c1=O
inactive: outcome [13] | outcome [1] | outcome [2] | activity change, negative = inhibition [3] 3.97% | Potency [5] | Potency [6] | Potency [7] | Potency [8] | Potency [9] | Potency [10] | Potency [11]
2.64%: max response [3, 22]
-1.11%: max response [3, 21]

NCCSSCCN
9.22%: max response [3, 21]
16.2%: max response [3, 22]
inactive: outcome [1] | outcome [2] | activity change, negative = inhibition [3] 3.98% | Potency [5] | Potency [6] | Potency [7] | Potency [8] | Potency [10] | Potency [11] | Potency [12]

O=C(O)c1cc([N+](=O)[O-])ccc1NCCCc1ccccc1
-12.2%: max response [3, 22]
-11.5%: max response [3, 21]
inactive: outcome [1] | outcome [2] | activity change, negative = inhibition [3] 0.312% | Potency [4] | Potency [5] | Potency [8] | Potency [9] | Potency [11]

C=C/C(C)=C/[C@@]1(C)SC(=O)C(C)=C1O
inactive: outcome [2] | activity change, negative = inhibition [3] 0.111% | Potency [5] | Potency [8] | Potency [9] | Potency [10] | Potency [11] | Potency [12]
30.8%: max response [3, 21]
active: Potency [4] 1 µM
34%: max response [3, 22]

O=C(O)CNC(=O)C(CS)Cc1ccccc1 (stereo unspecified)
inactive: outcome [2] | activity change, negative = inhibition [3] 0.149% | Potency [4] | Potency [5] | Potency [6] | Potency [7] | Potency [8] | Potency [9] | Potency [10] | Potency [11] | Potency [12]
-2.71%: max response [3, 22]
-2.09%: max response [3, 21]

O=C(O)[C@@H]1C[C@@H](C(=O)O)N1
inactive: outcome [13] | outcome [1] | outcome [2] | activity change, negative = inhibition [3] -10.7% and 0.262% | Potency [5] | Potency [6] | Potency [7] | Potency [8] | Potency [9] | Potency [10] | Potency [11]
-25% and -8.29%: max response [3, 22]
-15.8% and -6.72%: max response [3, 21]

Cn1c(=O)c2[nH]c(-c3ccccc3)nc2n(C)c1=O
55.6%: max response [3, 22]
inactive: outcome [13] | outcome [1] | outcome [2] | activity change, negative = inhibition [3] 1.32% | Potency [4] | Potency [5] | Potency [6] | Potency [7] | Potency [8] | Potency [9] | Potency [10] | Potency [11]
63.6%: max response [3, 21]

CN1C2CCC1CC(OC(=O)C(O)c1ccccc1)C2 (stereo unspecified)
inactive: outcome [2] | activity change, negative = inhibition [3] 9.19% | Potency [4] | Potency [5] | Potency [6] | Potency [7] | Potency [8] | Potency [9] | Potency [10] | Potency [11]
28.9%: max response [3, 22]
16.5%: max response [3, 21]

Cc1ccc(C(=O)O[C@H](C(=O)O)[C@@H](OC(=O)c2ccc(C)cc2)C(=O)O)cc1 (tested in a mixture with another compound)
38.6%: max response [3, 22]
35.2%: max response [3, 21]
inactive: outcome [2] | activity change, negative = inhibition [3] -0.359% | Potency [5] | Potency [6] | Potency [7] | Potency [8] | Potency [9] | Potency [10] | Potency [11] | Potency [12]

NCCCCC(=O)O
11.7% and -48.3%: max response [3, 22]
-8.72% and -47.7%: max response [3, 21]
inactive: outcome [13] | outcome [1] | outcome [2] | activity change, negative = inhibition [3] 7.28% and -0.299% | Potency [5] | Potency [6] | Potency [7] | Potency [8] | Potency [9] | Potency [10] | Potency [11] | Potency [12]

NC(N)=NC(=O)c1nc(Cl)c(N2CCCCCC2)nc1N
5.25% and -33%: max response [3, 21]
active: Potency [7] 8.91 µM | Potency [8] 12.6 µM | Potency [9] 4.47 µM | Potency [10] 7.94 µM | Potency [12] 2.82 µM
inactive: outcome [13] | outcome [1] | outcome [2] | activity change, negative = inhibition [3] -1.28% and 0.178% | Potency [4] | Potency [5]
6.67% and -33.1%: max response [3, 22]

CN(C)CCC(c1ccc(Cl)cc1)c1ccccn1 (stereo unspecified)
45.4%: max response [3, 21]
46%: max response [3, 22]
inactive: Potency [14] | Potency [15] | Potency [16] | Potency [17] | Potency [18] | Potency [19] | Potency [20] | outcome [2] | activity change, negative = inhibition [3] 1.75% | Potency [5] | Potency [6] | Potency [10]

CN1CCC[C@H]1c1cccnc1
inactive: Potency [14] | Potency [15] | Potency [16] | Potency [17] | Potency [18] | Potency [19] | Potency [20] | outcome [2] | activity change, negative = inhibition [3] 2.76% and 1.23% | Potency [4] | Potency [5] | Potency [6] | Potency [7] | Potency [8] | Potency [9] | Potency [10] | Potency [11] | Potency [12]
8.37% and -8.82%: max response [3, 21]
10.7% and -7.32%: max response [3, 22]

N.N.O=C(O)C1(C(=O)O)CCC1.[Pt]
23.7% and -31.2%: max response [3, 22]
15.2% and -33.4%: max response [3, 21]
inactive: outcome [13] | outcome [1] | outcome [2] | activity change, negative = inhibition [3] 7.88% and 0.357% | Potency [5] | Potency [6] | Potency [11]
active: Potency [9] 12.6 µM | Potency [12] 10 µM
